The full list was thinned out, with hits kept by preference.
PKA inh: blocks human protein kinase A activity; P17612; PKA Kemptide phosphorylation, Kinase-Glo ATP luminescence; inhibition, % at 6 µM; hit rate 0.1% among 65,000; AID 524;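 active means inhibition above the screen-wide mean inhibition plus 3 SD, cut at about 21% in these data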
D1 mod: D1 dopamine receptor (human) allosteric modulation; P21728; HEK293 D1, CRE-luciferase, dopamine EC30 potentiation; actives deviate in either direction; B-score at 10 µM; hit rate 5.9% among 58,000; AID 641;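 active means luminescence count or its row- and column-corrected plate score outside the 99.7% band of the plate's sample wells, on either side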
DAT uptake mod: modulates human dopamine transporter uptake under cocaine. Q01959. LLC-PK1 hDAT cells, [14C]-dopamine uptake with cocaine IC80; actives deviate in either direction. hit rate 1.3% among 110,000. B-score at 10 µM;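 active means Z score or B-score, a plate-position-corrected score, falls beyond the plate's 99.7% confidence bounds, in either direction; inactive means both scores lie inside the 99.7% bounds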;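 further: scored against the spread of the other compound wells on the same plate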
Target sequence (Q01959 whole entry, looked up): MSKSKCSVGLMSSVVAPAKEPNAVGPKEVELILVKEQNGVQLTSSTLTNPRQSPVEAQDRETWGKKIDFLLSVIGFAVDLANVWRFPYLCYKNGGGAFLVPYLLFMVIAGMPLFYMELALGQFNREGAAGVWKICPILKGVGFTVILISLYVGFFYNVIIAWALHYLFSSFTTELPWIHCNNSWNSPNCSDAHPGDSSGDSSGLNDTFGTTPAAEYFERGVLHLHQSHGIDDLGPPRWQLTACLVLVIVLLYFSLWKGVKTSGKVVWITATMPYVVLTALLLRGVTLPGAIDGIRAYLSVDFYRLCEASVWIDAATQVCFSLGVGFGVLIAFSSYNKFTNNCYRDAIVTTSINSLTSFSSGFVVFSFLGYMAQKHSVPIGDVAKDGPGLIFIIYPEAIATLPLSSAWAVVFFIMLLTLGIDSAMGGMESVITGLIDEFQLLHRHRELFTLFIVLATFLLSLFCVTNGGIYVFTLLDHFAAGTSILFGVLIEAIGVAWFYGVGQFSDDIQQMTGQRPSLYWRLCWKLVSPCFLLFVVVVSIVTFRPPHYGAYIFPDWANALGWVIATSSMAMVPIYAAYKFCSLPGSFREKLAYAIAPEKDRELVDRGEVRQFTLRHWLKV
ROCK2 inh: inhibitors of human Rho kinase 2; AID 604; hit rate 0.35% among 60,000; O75116; purified ROCK2, Kinase-Glo ATP depletion luminescence; inhibition, % at 6 µM;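 active means inhibition above the screen-wide mean inhibition plus 3 SD, cut at about 18% in these data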;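 further: plate controls were DMSO wells for no effect and Y-27632 control wells after no-enzyme background subtraction for full effect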
* hit, by the source's call; / = no result shown.

SMILES | PKA inh | D1 mod | DAT uptake mod | ROCK2 inh
CC(=O)C(C)Oc1ccc2c3c(c(=O)oc2c1)CCCCC3 (stereo not given) | 3 | 1.5 | -0.042 | 1
Cn1c(CCCNC(=O)c2cccs2)nc2ccccc21 | 4 | -2.2 | -0.92 | -2
Cc1cccc(OCC2=NS(=O)(=O)c3ccccc3N2)c1 | 7 | / | -1.1 | 3
CC1(c2nnc(-c3ccc(Cl)cc3)o2)CC(c2cccnc2)=NO1 (stereo not given) | / | / | -0.82 | /
CC(C)Oc1ccc(C2/C(=C(/O)c3ccc(F)cc3)C(=O)C(=O)N2CCCN(C)C)cc1 (stereo not given) | 0 | -0.012 | / | 4
CC(NC(=O)CN1CCCC1)C12CC3CC(CC(C3)C1)C2 (stereo not given) | / | / | -5.6* | /
CC(=Nc1cccc(O)c1)c1sc2ccccc2c1O | -1 | -4.3* | -0.29 | 4
Cc1ccc(C(=O)Nc2c3c(nn2C(C)(C)C)CS(=O)(=O)C3)cc1C | 8 | -2.9* | -0.22 | /
O=C(c1ccco1)N1CCN(CC(O)COc2ccc3oc4ccccc4c3c2)CC1 (stereo not given) | -4 | -0.021 | 2.6* | 0
CCOc1nc(C)ccc1-c1noc(CC)n1 | / | / | 0.59 | /
CCSc1ccccc1C(=O)NCc1ccc(S(N)(=O)=O)cc1 | -1 | -3* | -0.19 | 3
Cc1ccc(-c2nnc(NC3CCCCC3)c3ccccc23)cc1S(=O)(=O)N1CCN(C)CC1 | / | / | 1.9* | /
CN(C)C=Nc1ncc2c3ccccc3n(CCN(C)C)c2c1C#N | 12 | -0.59 | 2.9* | 9
Cn1c(N2CCOCC2)nc2c1c(=O)n(Cc1ccc(Cl)cc1)c(=O)n2C | 2 | 4.4* | 0.77 | 0
COc1ccc(C2CC(c3ccccc3C)n3nc(N)nc3N2)cc1 (stereo not given) | 4 | -0.011 | 0.084 | 6
COc1ccc(C2N3CC4(C)CN2CC(C)(C3)C4)cc1OC (stereo not given) | 5 | / | -7.5* | /
O=S(=O)(NCc1ccccn1)c1ccccc1 | / | / | -2.9* | /
CCOC(=O)N1CCC(N2C(=O)c3ccccc3C2Nc2ccc3c(c2)OCCO3)CC1 (stereo not given) | 0 | -3.1* | -0.57 | 0
CCOc1ccc(NC(=O)c2ccccc2O)cc1 | 9 | -4.7* | 2.3 | 0
Cc1ccc(C)n1-c1sc2c(c1C#N)CCCC2 | / | / | 1.5 | /
NC(=O)c1c(NC(=O)c2ccccc2)sc2c1CCc1ccccc1-2 | / | / | -0.37 | /
O=[N+]([O-])c1cc(-c2csc(NC(CO)c3nc4ccccc4n3CCOCCO)n2)ccc1Cl (stereo not given) | / | / | 1 | /
Cc1ccc(CNC(=O)CSc2c3c(nc4cc(Cl)ccc24)CCCC3)o1 | / | / | -0.045 | /
CCCCCn1c(SCCCC)nc2c1c(=O)[nH]c(=O)n2C | 4 | 20* | -0.67 | 5
COc1ccc(N2CCN(C(=S)Nc3cc(C)cc(C)c3)CC2)cc1 | / | / | -0.9 | /
SMILES | PKA inh | D1 mod | DAT uptake mod | ROCK2 inh
CCOC(=O)Cc1csc(NC(=O)c2c(-c3c(F)cccc3Cl)noc2C)n1 | 2 | -0.7 | 4.3* | 4
Clc1ccc(NCc2nnc3n2CCCCC3)cc1 | -12 | 0.19 | -0.63 | -4
O=C(Nc1ccc2nc(-c3ccco3)c(-c3ccco3)nc2c1)NC1CC1 | / | / | -0.42 | /
CC(C)c1ccc(OCc2nc(-c3ccccn3)no2)c(Br)c1 | -4 | -2 | -0.75 | -5
O=C(NC1CCCCCCC1)c1ccc2c(c1)OCO2 | 0 | -3.5* | 0.19 | -12
CN(CC(=O)O/N=C(\N)c1cccc([N+](=O)[O-])c1)S(=O)(=O)c1ccccc1 | / | / | -0.2 | /
COc1cccc(NC(=O)C2CCCN(S(=O)(=O)c3ccc(-n4cnnn4)cc3)C2)c1 (stereo not given) | 8 | -4.1* | 0.88 | 10
COCc1nnc(NC(=O)c2ccc(S(=O)(=O)N(C)C3CCCCC3)cc2)o1 | 0 | -0.53 | -0.45 | 0
O=C(Nc1ccc(Cl)cc1)c1ccncc1 | / | -0.54 | 0.63 | /
CCOc1cccc(-c2nn3c(-c4ccco4)nnc3s2)c1 | 5 | / | 0.28 | 4
CC1=Nn2c(nc(-c3ccccc3)c2-c2ccccc2)NC(=O)C1Br (stereo not given) | / | / | 0.64 | /
Cc1c(N2C(=O)/C(=C/c3ccccc3)SC2=S)c(=O)n(-c2ccccc2)n1C | / | / | 2.6* | /
CC(C)N=C(NC#N)SCC(=O)NC(C)(C)C | 8 | -1.2 | -0.36 | 3
CCNC(=S)Nc1ccc(Oc2ccccc2)cc1 | / | / | -2.7* | /
CCc1ccc(CNc2ccc(O)cc2)cc1 | 10 | -0.78 | 2.9* | 7
CCC1SC2=NC(C)=C(C(=O)OCCOC)C(c3ccc(C(=O)OC)cc3)N2C1=O (stereo not given) | 3 | 0.16 | -0.11 | -8
O=C(CSc1nnc2c(n1)[nH]c1ccc(F)cc12)OCc1ccccc1 | 9 | -0.63 | -8.6* | 1
CC1(C)CC2CC(C)(CN2C(=O)COc2cccc3ccccc23)C1 (stereo not given) | / | / | -0.26 | /
CCOC(=O)C(C)Sc1nc2c(c(=O)[nH]c(=O)n2C)n1CCc1ccccc1 (stereo not given) | 10 | 5.6* | -0.0066 | 3
O=C(O)c1nn(-c2ccccc2)nc1-c1nn(-c2ccccc2)nc1C(=O)O | -2 | 0.2 | -1.1 | 2
CCOC(=O)c1[nH]c(C)c(C(=O)OCC(=O)N2CCc3ccccc32)c1C | / | / | -1.1 | /
CC1=C(C)C(=O)NC(Nc2nc(C)c3cc(C)cc(C)c3n2)N1 (stereo not given) | 4 | -3.2* | / | 4
CCCn1nnc(NC(=O)COc2cc(C)ccc2C(C)C)n1 | -8 | -0.0012 | -8.9* | -3
O=C(Nc1ccc2c(c1)OCO2)C1CCN(S(=O)(=O)c2cccc3cccnc23)CC1 | 1 | / | -0.71 | 2
c1csc(Cn2c(-c3cccs3)nc3ccccc32)c1 | 2 | 3 | 0.16 | -3
SMILES | PKA inh | D1 mod | DAT uptake mod | ROCK2 inh
COCC(=O)Nc1nc2ccc(C)cc2s1 | 9 | -5* | 1.2 | 8
O=C(CSc1nc2ccccc2s1)N1c2ccccc2Sc2ccccc21 | / | / | 0.76 | /
CCOc1ccc2nnc(-c3ccc(Br)cc3)n2n1 | / | / | 0.064 | /
Cc1ccc(-c2nnc(N3CCN(C(=O)c4ccco4)CC3)c3ccccc23)cc1 | 3 | -1.8 | 2.9* | 7
COc1ccc(-c2cn3cccnc3n2)cc1NC(=O)CC(C)C | -3 | -0.94 | -0.069 | /
CCc1ccc(N/C(SC)=C(/C#N)C(N)=O)cc1 | 2 | 0.42 | -0.31 | /
CCOc1cc(N2CCOCC2)c(OCC)cc1NC(=O)CC12CC3CC(CC(C3)C1)C2 | / | / | 2.7* | /
COc1ccc(C2c3c(ncn(CCN4CCOCC4)c3=N)Oc3ccc4ccccc4c32)cc1OC (stereo not given) | / | / | 0.47 | /
COc1ccc(C(=O)Nc2ccccc2NC(=O)c2ccco2)cc1OC | -2 | / | 2.8* | /
CCOC(=O)CN(C(=O)CSc1nnc(Cc2ccccc2)n1-c1ccc(C)cc1)c1ccccc1 | / | / | 2.7* | /
C=CCN1C=CC(=C/C=C(/C#N)C(=O)OCC)C=C1 | / | / | -2.6* | /
CCC(C(=O)NC1CCCCC1)n1c(SCc2cccc(F)c2)nc2ccncc21 (stereo not given) | / | / | 2.8* | /
CCCn1c(NC(=O)c2cccc(S(=O)(=O)N3CCCC3)c2)nc2ccccc21 | 12 | / | -0.32 | 32*

High-throughput results: PubChem BioAssay, several laboratories
